# Laboratory results as given in PubChem BioAssay (NCI).
# This is part of a sample that, as a whole, favours compounds with a hit. Of some 79,000 tested, about 15% had one in any assay. Activity calls are given as the source filed them. Rule as the data show it: active = growth inhibition above about 70%; inactive = the rest.
# Experiment: NCI Yeast Anticancer Drug Screen. Data for the wt1 strain (AID 149);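 also: 0% = growth of vehicle-treated wt1 cultures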
# Conditions: S. cerevisiae wt1 strain (SPY 50644) growth inhibition; at 11.0 µM; hits give high values
# In short: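 Compounds are added to wt1 yeast cultures. Growth is then measured. Inhibition is expressed relative to vehicle-treated controls.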
row,Compound,growth inhibition
1,CCOP(=O)(OCC)C(Cc1ccccc1)N=C(c1ccccc1)c1ccccc1 (centres undefined),-5% (inactive)
2,CCc1ncnc2cc(OCC3CO3)c(OC)cc12 (centres undefined),3% (inactive)
3,CCOC(=O)[C@H]1Nc2ccccc2C2c3ccccc3CC21 (some centres undefined),0% (inactive)
4,O=CNc1ccc2c(c1)C(=O)c1ccccc1-2,8% (inactive)
5,CCOc1ccc2c(c1)c(CC(=O)O)cn2C,3% (inactive)
6,OC1CSCCCSCCSCCCSC1,-22% (inactive)
7,N#Cc1c(N)[nH]c2ccc(Sc3ccccc3)cc12,1% (inactive)
8,Cc1ccc(-c2ccc(Nc3c4ccccc4nc4ccccc34)cc2)cn1,43% (inactive)
9,c1ccc2c(c1)NC(NC1Nc3ccccc3N1)N2,4% (inactive)
10,OC(COc1cccc2ccccc12)CN1CCOCC1 (centres undefined),30% (inactive)
11,CCC/C(Cl)=N\OC(=O)Nc1ccc(Br)cc1,58% (inactive)
12,COc1ccc(/C=C2\SC(=S)N(/C=C/c3nc4ccccc4[nH]c3=O)C2=O)cc1OC,10% (inactive)
13,O=C(NNc1ccnc2cc(Cl)ccc12)/C(=C\c1ccccc1Cl)NC(=O)c1ccccc1,6% (inactive)
14,CSC1=NNC(SC)=NN1,-6% (inactive)
15,Cc1c(C2=C(Br)C(=O)N(C)C2=O)c(=O)n(C)c(=O)n1C,23% (inactive)
16,NCCNc1ccc(NCCN)c2c1C(=O)c1c(O)ccc(O)c1C2=O,7% (inactive)
17,Cn1c(=O)c(-c2ccccc2)c(N=[N+]=[N-])c2ccccc21,-25% (inactive)
18,CCCCCCCCCCCCCCCCCCOCC(O)COP(=O)(O)OCC1OC(n2cc(F)c(=O)[nH]c2=O)CC1O (centres undefined),-7% (inactive)
19,CCS(=O)(=O)c1ccc(/C=C/C=N/NC(=S)NCC(C)C)cc1,5% (inactive)
20,CCC(=O)Oc1c(Cl)cc(Cl)c2ccccc12,-4% (inactive)

row,Compound,growth inhibition
1,COc1cc2c3c(cccc3c1)C(=O)N(CCN(C)C)C2=O,-10% (inactive)
2,CN(C)c1ccc(C(C#N)=C(C#N)C#N)cc1,-6% (inactive)
3,O=C(CCCN1CCC2(CC1)CC(=O)N(N1CCCCCC1)C2=O)c1ccc(F)cc1,25% (inactive)
4,O=C1C2C(C(=O)N1c1ccc(OCc3ccccc3)cc1)C1c3ccccc3C2C2CCCCN21 (centres undefined),-10% (inactive)
5,CCN(CC)CCC(=O)c1ccc(Oc2ccc(F)cc2)cc1,21% (inactive)
6,O=Nc1c(NO)ccc2nn(-c3ccccc3)nc12,96% (active)
7,CC(=O)SCCC[Si](C)(C)CCCSC(C)=O,-7% (inactive)
8,O=C(O)C1CCCCC1c1c2ccc(=O)c(O)c-2oc2c(O)c(O)ccc12 (centres undefined),-3% (inactive)
9,Cc1ccc(NN(NC(=O)OC(C)C)C(=O)OC(C)C)cc1,4% (inactive)
10,O=C1c2ccccc2C(=O)c2cc(CBr)ccc21,-1% (inactive)
11,Cc1c(C(Cc2ccccc2N(C)C(=O)/C=C\C(=O)O)c2c[nH]c3ccccc23)c2ccccc2n1C (centres undefined),-7% (inactive)
12,CC(C)/C(Cl)=N\OC(=O)Nc1ccc(F)cc1,-3% (inactive)
13,O=C1OC(=O)C2CCCC3CCCC1C32 (centres undefined),83% (active)
14,CCOC(=O)C(NC(=O)c1ccccc1)(N1CCN(c2cc3c(cc2F)c(=O)c(C(=O)O)cn3C2CC2)CC1)C(F)(F)F (centres undefined),-1% (inactive)
15,COc1ccc(NC(=S)N/N=C(\c2ccccc2)c2ccccn2)cc1,-3% (inactive)
16,C=CCC1=C(C)C(OC(=O)/C=C/c2ccccc2)CC1=O (centres undefined),-5% (inactive)
17,NNc1c(F)c(F)cc(F)c1F,-20% (inactive)
18,COP(=O)(OC)/C(=C\C1=CN(C(c2ccccc2)(c2ccccc2)c2ccccc2)CN1)NC=O,5% (inactive)
19,COC(=O)c1cc(-c2ccc(C)cc2)[nH]c(=O)c1C#N,-1% (inactive)
